Data published in the supplement of paper PMC11732987, “Enantioselective OTUD7B fragment discovery through chemoproteomics screening and high-throughput optimisation” (Communications Chemistry, 2025).

Columns and labels:
Assay in all cases: log2 ratio of Biotin-Ahx-Ub-VS probe labelling (fragment/DMSO); higher = less target engagement (more negative = stronger competition), active = hit call of the paper (q ≤ 0.05, log2 ratio ≤ -1)
Settings in all cases: compound concentration: 200 uM; treatment time: 3 h
USP19 = molecular target: T1, USP19 (UniProt O94966)
T1 sequence (whole entry): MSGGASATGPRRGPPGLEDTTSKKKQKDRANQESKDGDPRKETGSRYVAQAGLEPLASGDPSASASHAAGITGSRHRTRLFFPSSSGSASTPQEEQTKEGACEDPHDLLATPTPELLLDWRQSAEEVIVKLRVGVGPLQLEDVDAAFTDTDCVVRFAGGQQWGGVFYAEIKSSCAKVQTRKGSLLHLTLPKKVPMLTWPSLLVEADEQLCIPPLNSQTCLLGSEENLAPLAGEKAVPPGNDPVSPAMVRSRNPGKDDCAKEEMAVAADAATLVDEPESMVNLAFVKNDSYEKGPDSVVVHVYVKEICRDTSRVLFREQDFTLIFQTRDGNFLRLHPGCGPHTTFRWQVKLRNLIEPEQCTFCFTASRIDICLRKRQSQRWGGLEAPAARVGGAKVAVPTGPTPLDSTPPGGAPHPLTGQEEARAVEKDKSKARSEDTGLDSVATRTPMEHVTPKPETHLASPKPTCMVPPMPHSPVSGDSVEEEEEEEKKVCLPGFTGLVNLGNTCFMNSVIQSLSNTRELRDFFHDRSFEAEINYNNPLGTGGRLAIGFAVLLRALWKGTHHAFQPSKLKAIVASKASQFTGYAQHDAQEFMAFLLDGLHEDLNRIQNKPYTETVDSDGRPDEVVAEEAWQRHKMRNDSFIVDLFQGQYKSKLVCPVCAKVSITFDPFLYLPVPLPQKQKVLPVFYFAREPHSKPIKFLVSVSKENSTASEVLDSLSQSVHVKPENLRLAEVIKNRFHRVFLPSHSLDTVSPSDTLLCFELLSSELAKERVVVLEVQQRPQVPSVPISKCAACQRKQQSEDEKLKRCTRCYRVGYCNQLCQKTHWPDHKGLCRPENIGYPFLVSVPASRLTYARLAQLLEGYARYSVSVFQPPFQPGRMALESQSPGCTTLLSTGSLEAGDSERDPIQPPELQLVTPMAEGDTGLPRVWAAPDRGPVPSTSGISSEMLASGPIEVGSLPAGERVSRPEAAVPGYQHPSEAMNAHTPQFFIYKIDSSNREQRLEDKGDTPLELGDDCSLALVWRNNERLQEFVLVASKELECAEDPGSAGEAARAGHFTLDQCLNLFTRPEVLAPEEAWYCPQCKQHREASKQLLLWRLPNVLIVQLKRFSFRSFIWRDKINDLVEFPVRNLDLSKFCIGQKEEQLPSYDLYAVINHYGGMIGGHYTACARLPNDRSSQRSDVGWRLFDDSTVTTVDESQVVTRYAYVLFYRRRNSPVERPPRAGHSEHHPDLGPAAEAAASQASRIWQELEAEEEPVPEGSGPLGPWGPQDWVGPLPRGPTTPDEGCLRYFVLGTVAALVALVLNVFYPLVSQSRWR
In short: (§1)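 Each value is an average log2 ratio of fragment to vehicle, tested by unpaired t-test. The underlying Spectronaut label-free quantities were global-median-normalised, and only proteins with ≥2 unique peptides were included. Triplicate HEK293T lysate samples (495 µg) were exposed to fragment at 200 µM or vehicle for 3 h, then to Biotin-Ahx-Ub-VS at 0.5 µM final for 1 h, before NeutrAvidin enrichment of labelled DUBs, LysC and trypsin digestion, and diaPASEF LC-MS/MS.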

USP24 = USP24 (UniProt Q9UPU5)
In short: as §1

USP25 = molecular target: T2, USP25 (UniProt Q9UHP3)
T2 sequence (whole entry): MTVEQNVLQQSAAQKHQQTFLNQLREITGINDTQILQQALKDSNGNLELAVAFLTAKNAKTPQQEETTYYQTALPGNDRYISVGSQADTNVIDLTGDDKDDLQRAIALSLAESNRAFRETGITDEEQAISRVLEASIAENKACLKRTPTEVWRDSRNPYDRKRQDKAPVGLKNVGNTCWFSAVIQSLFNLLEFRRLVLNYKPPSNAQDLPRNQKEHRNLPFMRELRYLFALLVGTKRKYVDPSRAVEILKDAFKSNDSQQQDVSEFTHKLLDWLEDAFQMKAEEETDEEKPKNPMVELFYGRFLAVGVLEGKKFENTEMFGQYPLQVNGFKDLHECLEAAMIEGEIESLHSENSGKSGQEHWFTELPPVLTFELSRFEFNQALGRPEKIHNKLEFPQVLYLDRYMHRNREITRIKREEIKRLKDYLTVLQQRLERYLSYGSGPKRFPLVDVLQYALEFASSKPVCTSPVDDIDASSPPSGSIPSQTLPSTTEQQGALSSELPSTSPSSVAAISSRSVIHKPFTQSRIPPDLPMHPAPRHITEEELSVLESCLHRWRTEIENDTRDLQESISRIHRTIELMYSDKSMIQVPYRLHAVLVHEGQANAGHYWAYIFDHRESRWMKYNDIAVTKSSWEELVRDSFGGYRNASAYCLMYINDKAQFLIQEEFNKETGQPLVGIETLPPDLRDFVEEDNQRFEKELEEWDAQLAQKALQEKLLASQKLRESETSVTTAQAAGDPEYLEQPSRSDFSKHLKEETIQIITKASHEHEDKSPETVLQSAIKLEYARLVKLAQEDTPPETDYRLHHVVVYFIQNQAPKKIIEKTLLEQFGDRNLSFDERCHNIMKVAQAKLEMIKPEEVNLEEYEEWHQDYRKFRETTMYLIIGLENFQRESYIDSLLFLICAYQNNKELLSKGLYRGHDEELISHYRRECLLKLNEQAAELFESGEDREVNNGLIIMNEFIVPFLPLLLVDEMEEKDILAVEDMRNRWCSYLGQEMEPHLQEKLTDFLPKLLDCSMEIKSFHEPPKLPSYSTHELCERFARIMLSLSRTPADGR
In short: as §1

USP28 = molecular target: T3, USP28 (UniProt Q96RU2)
T3 sequence (whole entry): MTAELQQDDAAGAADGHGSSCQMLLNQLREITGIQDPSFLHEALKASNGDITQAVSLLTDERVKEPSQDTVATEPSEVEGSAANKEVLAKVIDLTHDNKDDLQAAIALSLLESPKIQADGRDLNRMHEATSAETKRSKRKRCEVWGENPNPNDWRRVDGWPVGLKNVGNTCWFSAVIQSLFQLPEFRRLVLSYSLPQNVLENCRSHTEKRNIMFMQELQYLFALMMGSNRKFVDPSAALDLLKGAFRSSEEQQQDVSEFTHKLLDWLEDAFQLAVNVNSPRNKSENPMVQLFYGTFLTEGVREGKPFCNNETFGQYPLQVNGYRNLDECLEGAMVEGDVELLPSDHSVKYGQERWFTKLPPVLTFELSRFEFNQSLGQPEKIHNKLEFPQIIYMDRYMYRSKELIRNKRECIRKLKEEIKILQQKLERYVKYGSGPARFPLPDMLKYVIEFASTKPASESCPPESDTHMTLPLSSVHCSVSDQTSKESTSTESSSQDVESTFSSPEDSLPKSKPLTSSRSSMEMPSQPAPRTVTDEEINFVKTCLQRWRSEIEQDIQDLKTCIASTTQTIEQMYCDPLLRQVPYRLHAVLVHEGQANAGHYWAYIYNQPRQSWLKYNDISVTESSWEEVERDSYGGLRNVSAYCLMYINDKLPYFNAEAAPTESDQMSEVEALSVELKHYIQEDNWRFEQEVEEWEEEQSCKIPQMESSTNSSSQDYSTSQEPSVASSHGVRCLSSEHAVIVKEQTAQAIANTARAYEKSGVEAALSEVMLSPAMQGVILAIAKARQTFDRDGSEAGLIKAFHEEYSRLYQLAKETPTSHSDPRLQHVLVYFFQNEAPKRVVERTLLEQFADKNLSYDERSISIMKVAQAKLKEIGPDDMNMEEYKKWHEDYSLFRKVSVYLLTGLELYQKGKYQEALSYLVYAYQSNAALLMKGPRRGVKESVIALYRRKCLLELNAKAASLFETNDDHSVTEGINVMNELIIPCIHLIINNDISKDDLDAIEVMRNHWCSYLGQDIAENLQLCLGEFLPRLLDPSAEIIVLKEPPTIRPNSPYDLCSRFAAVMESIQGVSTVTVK
In short: as §1

Measured: log2 ratio of Biotin-Ahx-Ub-VS probe labelling

Chain of USP24 (Q9UPU5 whole entry): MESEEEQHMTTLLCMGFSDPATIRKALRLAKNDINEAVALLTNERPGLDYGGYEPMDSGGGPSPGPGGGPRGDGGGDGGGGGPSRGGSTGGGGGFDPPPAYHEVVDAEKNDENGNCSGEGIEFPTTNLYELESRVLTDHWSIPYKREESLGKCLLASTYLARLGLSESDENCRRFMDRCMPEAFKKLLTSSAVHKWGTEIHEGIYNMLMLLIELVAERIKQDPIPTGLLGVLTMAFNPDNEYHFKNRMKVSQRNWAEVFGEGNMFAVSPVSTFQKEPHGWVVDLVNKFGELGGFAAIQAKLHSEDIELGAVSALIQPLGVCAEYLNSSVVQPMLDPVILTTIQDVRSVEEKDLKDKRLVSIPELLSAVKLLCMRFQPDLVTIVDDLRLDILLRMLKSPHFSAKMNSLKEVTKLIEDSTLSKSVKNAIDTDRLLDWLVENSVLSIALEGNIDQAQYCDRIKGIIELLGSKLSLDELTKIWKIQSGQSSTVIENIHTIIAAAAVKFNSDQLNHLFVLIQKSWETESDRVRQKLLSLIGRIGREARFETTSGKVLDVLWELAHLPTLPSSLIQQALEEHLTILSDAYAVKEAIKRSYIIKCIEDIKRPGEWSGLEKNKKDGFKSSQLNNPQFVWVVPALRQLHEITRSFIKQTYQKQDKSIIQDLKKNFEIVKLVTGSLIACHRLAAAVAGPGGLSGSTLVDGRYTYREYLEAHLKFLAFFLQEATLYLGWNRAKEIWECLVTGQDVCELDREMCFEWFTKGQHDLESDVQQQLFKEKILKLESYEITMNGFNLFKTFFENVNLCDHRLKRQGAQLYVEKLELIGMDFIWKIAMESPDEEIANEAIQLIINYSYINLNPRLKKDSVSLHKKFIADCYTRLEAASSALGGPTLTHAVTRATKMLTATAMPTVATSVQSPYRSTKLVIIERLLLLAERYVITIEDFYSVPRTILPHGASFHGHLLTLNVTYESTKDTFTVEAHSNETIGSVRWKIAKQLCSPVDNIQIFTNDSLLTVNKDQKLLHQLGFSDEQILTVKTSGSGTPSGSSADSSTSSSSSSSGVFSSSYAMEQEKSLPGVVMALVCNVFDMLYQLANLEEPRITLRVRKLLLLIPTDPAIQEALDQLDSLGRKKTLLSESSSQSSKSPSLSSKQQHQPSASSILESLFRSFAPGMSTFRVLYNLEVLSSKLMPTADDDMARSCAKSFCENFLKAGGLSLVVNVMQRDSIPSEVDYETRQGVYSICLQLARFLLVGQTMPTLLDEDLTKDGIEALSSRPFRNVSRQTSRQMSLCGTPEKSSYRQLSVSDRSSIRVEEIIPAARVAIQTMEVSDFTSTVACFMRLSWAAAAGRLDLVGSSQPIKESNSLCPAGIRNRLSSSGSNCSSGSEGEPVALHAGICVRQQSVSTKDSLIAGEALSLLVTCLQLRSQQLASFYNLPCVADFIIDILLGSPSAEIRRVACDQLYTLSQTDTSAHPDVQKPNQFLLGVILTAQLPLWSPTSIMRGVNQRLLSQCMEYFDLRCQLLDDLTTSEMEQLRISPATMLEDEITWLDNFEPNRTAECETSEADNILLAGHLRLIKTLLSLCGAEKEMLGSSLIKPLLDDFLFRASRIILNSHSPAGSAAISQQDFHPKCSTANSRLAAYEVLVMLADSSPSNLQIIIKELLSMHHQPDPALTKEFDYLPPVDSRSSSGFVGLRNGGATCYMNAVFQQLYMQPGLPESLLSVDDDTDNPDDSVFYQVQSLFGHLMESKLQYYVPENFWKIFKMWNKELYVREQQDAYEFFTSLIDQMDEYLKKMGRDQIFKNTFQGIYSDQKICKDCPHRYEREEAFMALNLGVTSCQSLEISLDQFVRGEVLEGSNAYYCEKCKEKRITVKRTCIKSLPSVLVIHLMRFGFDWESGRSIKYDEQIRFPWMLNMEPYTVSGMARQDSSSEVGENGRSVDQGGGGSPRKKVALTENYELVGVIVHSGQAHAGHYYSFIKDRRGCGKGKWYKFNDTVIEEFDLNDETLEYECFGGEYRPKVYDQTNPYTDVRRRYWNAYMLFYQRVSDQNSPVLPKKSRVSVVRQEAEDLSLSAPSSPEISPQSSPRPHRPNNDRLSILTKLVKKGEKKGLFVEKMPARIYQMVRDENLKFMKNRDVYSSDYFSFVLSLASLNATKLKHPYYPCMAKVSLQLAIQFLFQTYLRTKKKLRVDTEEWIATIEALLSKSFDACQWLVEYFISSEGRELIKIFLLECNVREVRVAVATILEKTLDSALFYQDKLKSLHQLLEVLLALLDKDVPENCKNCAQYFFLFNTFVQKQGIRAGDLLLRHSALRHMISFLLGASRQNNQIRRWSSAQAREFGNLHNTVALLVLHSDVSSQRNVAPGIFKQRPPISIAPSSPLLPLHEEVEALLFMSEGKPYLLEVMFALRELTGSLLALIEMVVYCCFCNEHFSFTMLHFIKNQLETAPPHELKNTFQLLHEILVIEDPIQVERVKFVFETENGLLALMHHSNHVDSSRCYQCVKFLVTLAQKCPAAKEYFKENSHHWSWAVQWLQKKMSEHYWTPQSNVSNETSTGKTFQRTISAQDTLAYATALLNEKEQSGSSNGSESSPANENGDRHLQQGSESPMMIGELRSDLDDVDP

COc1cccc(CN(C)C(=O)CCl)c1
inactive: USP19 -0.352 | USP24 -0.497 | USP25 -0.669 | USP28 -0.772
